# PfHsp90 yeast 2: inhibits growth of yeast expressing Plasmodium falciparum Hsp90; S. cerevisiae expressing PfHsp90, BacTiter-Glo ATP, 48 h; yeast lacking PDR1 and PDR3 efflux regulators; inhibition, % at 9.4 µM; 0.32% of 310,000 active; AID 504621;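 active = every replicate shows inhibition above about 80%, whatever the replicate mean, limit read from the data; inconclusive = mean inhibition reaches the set limit but some replicate falls short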;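 also: 0% = DMSO neutral controls and 100% = 20 µM radicicol positive controls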
# tim10-1 inh: inhibits growth of tim10-1 mutant yeast; S. cerevisiae tim10-1 ts strain growth, BacTiter-Glo, 24 h; inhibition, % at 20 µM; 2.2% of 330,000 active; AID 463190;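 active = inhibition of at least 40%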;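 also: mutant grown at 25 °C; 0% = DMSO wells with yeast and 100% = wells holding no yeast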
# TIM10 inh: inhibits growth of TIM10 yeast strain; S. cerevisiae TIM10 strain growth, BacTiter-Glo luminescence, 24 h; inhibition, % at 10 µM; 1.4% of 330,000 active; AID 463195;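 active = inhibition of 40% or more at the single tested concentration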;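 also: wild-type TIM10 isogenic control strain grown at permissive 25 °C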
# SKKanGAS inh: SKKanGAS growth inhibition; S. pyogenes SKKanGAS, kanamycin growth, BacTiter-Glo, 6 h; inhibition, % at 7.5 µM; 1.3% of 300,000 active; AID 1662;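 active = mean replicate score, as percent of positive control median, at least 50; inconclusive = mean below 50 but one replicate at or above 50; inactive = mean and every replicate below 50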;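 also: strain carries kanamycin resistance gene driven by streptokinase promoter and grows in 40 µg/ml kanamycin; loss of luminescence reflects streptokinase promoter inhibition or plain growth inhibition; 0% = median of DMSO wells and 100% = positive control at its reference dose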
# Calb FLC: C. albicans growth modulation with fluconazole; C. albicans CaCi-2 (fluconazole-resistant clinical isolate) + fluconazole, Alamar Blue growth, 48 h; AID 1979; 0.57% of 300,000 active; growth inhibition, % (concentration not given with the values);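 active = growth inhibition above about 58% in most replicates, limit read from the data, passing the limit was not always enough; inconclusive = exactly half the replicates above a set limit; inactive = most replicates below a set limit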;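 also: all wells also contain fluconazole at 8 µg/ml as a sub-toxic cotreatment; 0% = median of DMSO wells and 100% = median of geldanamycin control wells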
# tim23-1 inh: inhibits growth of tim23-1 mutant yeast. 1.3% of 330,000 active. AID 463212. inhibition, % at 20 µM. S. cerevisiae tim23-1 growth, BacTiter-Glo luminescence, 24 h;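 active = growth inhibition of the mutant yeast at or above 50%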;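 also: temperature-sensitive mutant grown at 25 °C; plate controls were DMSO-treated mutant yeast for no effect and medium wells lacking yeast for full effect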
# TIM10 conf: TIM10 yeast growth inhibition, confirmed. shares compounds with TIM10 inh. S. cerevisiae tim10 strain growth, BacTiter-Glo luminescence, 24 h. inhibition, % at 10 µM. 63% of 4,600 active. AID 463215;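 active = inhibition of yeast growth at or above a set limit in either of two replicates at 10 µM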;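 also: this counterscreen used the strain with wild-type TIM10; 0% = yeast with DMSO and 100% = medium wells lacking yeast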
# Active calls of the source: *; u = inconclusive; x = not tested or not shown. Most compounds without a hit are left out; they make up all but 4.7% or so of the library.
SMILES,PfHsp90 yeast 2,tim10-1 inh,TIM10 inh,SKKanGAS inh,Calb FLC,tim23-1 inh,TIM10 conf
O=C(Nc1ccc2c(c1)nc1n2CCSC1)c1ccco1,x,31,60*,-4,17,47,53*
Cn1c(SCC(=O)N/N=C/c2ccc([N+](=O)[O-])s2)nnc1-c1ccccc1,u,28,71*,8,-2,43,82*
CCCCn1c(-c2csc3c2CCCC3)n[nH]c1=S,x,20,43*,10,-15,34,24
O=[N+]([O-])c1cccc(S(=O)(=O)NCC2CC3CCC2C3)c1 (stereo not drawn),10,37,5,8,-29,39,x
O=C(NC(=S)NNC(=O)c1ccccc1O)c1cccc([N+](=O)[O-])c1,11,-18,42*,29,1,20,56*
CC(C)(C)n1cnnc1Sc1ncccc1[N+](=O)[O-],-10,-3,-12,-3,-6,10,x
CC(C)NC(=O)N(C)C[C@@H]1Oc2c(NC(=O)C3CCOCC3)cccc2C(=O)N([C@@H](C)CO)C[C@H]1C,-14,-8,97*,x,x,-21,-10
CCOC(=O)N1CCC(N2Cc3cccc(C(=O)Nc4ccc(F)cc4)c3C2=O)CC1,19,37,42*,u,u,30,30
C/C(CC1CC(COCC(C)C)OC1=O)=N\NC(N)=S (stereo not drawn),16,13,96*,1,5,-9,2
CCN1C(=O)N/C(=C/c2cc(C)n(Cc3ccccc3)c2C)C1=O,-6,17,95*,14,3,-3,-10
CC1=C(C(=O)Nc2cccc(C(=O)N3CCC(C(N)=O)CC3)c2)SCCO1,2,11,-4,-10,22,1,x
O=C(NC1CCN(Cc2ccc(Cl)cc2Cl)CC1)c1ccccc1,19,-2,19,2,-26,9,x
COc1ccc(CNC(=O)COC(=O)CCn2c(C)csc2=O)cc1OC,x,-9,-3,-23,6,15,x
COc1cc(/C=C/C(=O)NC(=O)c2ccccc2O)ccc1OC(C)=O,-23,-13,-4,16,5,-5,x
O=C(COc1ccccc1)N=C1SC2CS(=O)(=O)CC2N1c1ccccc1 (stereo not drawn),6,14,97*,-5,-3,6,-5
CC1CCCN(C(=O)c2ccc(-c3ccccc3Cl)o2)C1 (stereo not drawn),0,33,-8,12,-2,29,x
CCOc1ccccc1N(CC(=O)Nc1cccc2ccccc12)S(C)(=O)=O,-10,16,8,-2,4,22,x
O=C1C=C(Nc2ccc(F)cc2)c2ccccc2C1=O,32,12,12,x,x,14,x
O=S1(=O)C=C(Oc2ccc3ccccc3c2)c2ccccc21,23,28,42*,9,-2,38,42*
Cc1nnc(-c2ccccc2)nc1N1CCOCC1,2,-9,0,-1,-8,10,x
CC(C)Oc1ccc(C(=O)Nc2c3c(nn2-c2ccccc2)CS(=O)(=O)C3)cc1,-5,6,-5,9,10,13,x
Nn1c(SCc2ccc(Br)cc2)nnc1-c1ccccn1,20,16,46*,-11,4,41,60*
O=C(Nc1ccc2nn(-c3ccccc3)nc2c1)c1ccco1,26,22,54*,7,-6,30,51*
CN1CCOCCOc2ccccc2OCCOCC1,-5,2,58*,0,-6,12,-2
CCOc1ccc(S(=O)(=O)Nc2cccc(Cl)c2)cc1,-1,29,49*,-3,-9,48,43*
SMILES,PfHsp90 yeast 2,tim10-1 inh,TIM10 inh,SKKanGAS inh,Calb FLC,tim23-1 inh,TIM10 conf
CCCCCCCCCCCCCC(=O)O,4,19,9,x,x,11,x
S=C(NCCc1ccccc1)Nc1ccc(Cl)cc1Cl,-18,34,49*,10,-1,36,49*
O=C(Nc1cccc(-c2nn[nH]n2)c1)c1cccs1,28,-29,-7,-4,2,-7,x
CC1CC(C)CN(C(=O)/C=C/c2ccc(S(=O)(=O)N3CCOCC3)cc2)C1 (stereo not drawn),-9,4,5,x,x,14,x
CCN(CC)CCCN(C(=O)c1ccco1)c1nc(-c2ccc(C)cc2)cs1,9,23,14,-2,-33,5,x
O=C(NCC1CCCO1)c1c(O)nc2sccn2c1=O (stereo not drawn),x,3,-8,x,10,35,x
Cc1cc2nnc(SCC(=O)NCC(c3ccccc3)N(C)C)n2c2ccccc12 (stereo not drawn),-14,-15,-1,4,-4,-6,x
C/C(Cl)=C\Cn1c(O)c(N=NC(N)=S)c2cc(Br)ccc21,-127,22,42*,80*,u,31,48*
Cc1ccc(C(=O)/C=C/Nc2ccccn2)cc1,3,3,43*,12,-13,30,30
COc1ccc(-c2nc3ccccc3s2)cc1O,14,26,47*,0,3,0,-24
CCCCCCn1nc(C(=O)OCC(=O)NC2CCS(=O)(=O)C2)c2ccccc2c1=O (stereo not drawn),x,10,-1,-9,-5,7,x
O=c1c2c3c(sc2ncn1/N=C/c1cccnc1)CCCC3,-12,39,20,-3,32,44,x
CN(Cc1ccccc1)C(=O)C1CCN(S(=O)(=O)c2ccc(-n3cnnn3)cc2)CC1,3,5,-4,-5,-5,-9,x
COc1ccccc1NC(=S)N1CCN(c2ncccn2)CC1,-7,-14,95*,-1,17,2,3
Cc1cccc(NC(=S)N2CCCCCC2)c1C,9,5,5,x,-18,9,x
CC(C)C[C@@H](CN1CCCC1CN1C(=S)NC[C@@H]1Cc1ccc(O)cc1)N1C[C@H](Cc2ccc(O)cc2)N(CCc2ccccc2)C1=S (stereo partly drawn),8,x,x,x,x,x,x
CCC1CCC2(CC1)NC(=O)N(CC(=O)Nc1ccc(OC)c(Cl)c1)C2=O (stereo not drawn),2,16,9,x,x,24,x
C=CCN(C(=O)CSc1nc2c(sc3ccccc32)c(=O)n1CCN(CC)CC)c1ccccc1,-18,39,51*,9,15,26,20
CCOC(=O)c1cc(C(=O)NNC(=O)c2cccc([N+](=O)[O-])c2)c(C)nc1C,x,-7,-5,x,x,-14,x
CCOC(=O)c1cc(-c2cccc([N+](=O)[O-])c2)n[nH]1,11,36,48*,-7,-5,0,28*
Cc1[nH]c2ccccc2c1C(=O)/C=C\c1ccccc1Cl,9,30,43*,-10,13,47,12
COc1ccccc1N1CCN(C(=O)c2cc3cc(F)ccc3[nH]2)CC1,-6,39,35,5,18,45,x

# From PubChem
